For 38 compounds, growth inhibition results are on record in PubChem BioAssay (NCI).

Values joined by “and” are separate entries in the source; they are usually repeats but may differ in a detail not shown here. Equal values may be shown once. Compounds without any hit were thinned out: in the full panel of roughly 79,000, 15% have a hit. Values without a mark were called inactive. Active and inactive are the calls of the source. Rule as the data show it: active = growth inhibition above about 70%; inactive = the rest.

A short description of one test: NCI Yeast Anticancer Drug Screen. Data for the mec2-1 strain (AID 157). Particulars: S. cerevisiae mec2-1 strain, at 3.7 µM, active compounds read high. An outline of the steps: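 Each compound was tested on mec2-1 yeast, a strain altered in DNA damage repair or cell cycle control. Growth inhibition is reported relative to vehicle.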
As for `CCC(=O)c1cc(C(=O)C(=S)SC)cc(C(=O)C(=S)SC)c1`, the growth inhibition was 36%. `CCn1c(O)c(C=Nc2ccccc2)s/c1=N/Nc1nc(-c2ccccc2)cs1`: the growth inhibition was -1%. For `Cc1ccccc1N=C(NO)c1ccccc1`, the growth inhibition was 0%. The same measure, in the same setting: to `Cc1nc2ccccc2nc1NNc1ccccc1` belongs 0%.

The test is the same for the next values; noted with them: S. cerevisiae mec2-1 strain, at 5.0 µM (retest, dose inferred, filed as 0.5), active compounds read high.
Regarding `O=[N+]([O-])c1cc[n+]([O-])cc1`, the growth inhibition is -52% and 2%. For the compound `CC1(C)CC(=O)C(/C=N/c2nc(-c3ccccc3)cs2)=C(O)C1`, the growth inhibition is 0%. Take `Nc1nc(N)c2nc(CNc3ccc(C(=O)NC(CCC(=O)O)C(=O)O)cc3F)cnc2n1` (configuration not stated): the growth inhibition was 26%. Same read-out and setting: as for `COC(=O)CC1(O)C(/C=C/c2ccccc2)C(C(=O)OC)C(=O)C(C(=O)OC)C1C(=O)OC` (configuration not stated), the figure is 1%.

In the case of `CC(C)(C)c1ccc(NS(=O)(=O)c2ccc(N)cc2)cc1`, the growth inhibition is 6%.

Consider `CCN(CC)CCNc1ccc([N+](=O)[O-])c2nc3ccccc3c(N)c12`, for which the growth inhibition is -5%. `CCCCN(CCCC)C(=O)/C=C/c1ccccc1`: the growth inhibition is -1%. On the same count and under the same terms, as for `O=c1[nH]c(-c2ccccc2)nc2c1sc1nc3ccccc3n12`, the figure is 5%. Still for that read-out and setting: to `O=[N+]([O-])c1ccc2c(c1)/C(=N/N=C1c3ccccc3Cc3ccccc31)c1cc([N+](=O)[O-])cc([N+](=O)[O-])c1-2` belongs 24%; to `CC(C)C(C)/C=C\C(C)C1CCC2C3=CC=C4CC(O)CCC4(C)C3CCC21C` (configuration not stated), 89% (active); to `O=C1Nc2ccc(Br)cc2C1=Nc1ccc2c(c1)OCO2`, 41%. On the same count and under the same terms, to `CCCCOCn1c(=O)[nH]c(=O)c2cc(Br)ccc21` belongs 14%.

Regarding `Cc1ccc(S/C(=C\C(=O)O)c2ccccc2)cc1`, the growth inhibition was -15%. On to `O=[N+]([O-])/C=C/c1cc(Cl)c(/C=C/[N+](=O)[O-])cc1Cl`, for which the growth inhibition is 18%.

With `Cc1cc(S(=O)(=O)Nc2nnc3cnc4ccccc4n23)c(S)cc1Cl`, the growth inhibition is 2%. On the same count and under the same terms, as for `O=C(/C=C/c1cc(Cl)cc(Cl)c1O)c1cccc(O)c1`, the figure is -9%. As for `NC1CCCCC1N.Nc1c(N=Nc2ccc(-c3ccc(N=Nc4cc(S(=O)(=O)[O-])c5ccccc5c4N)cc3)cc2)cc(S(=O)(=O)[O-])c2ccccc12.[OH3+].[OH3+].[Pt+4]`, the growth inhibition was 88% (active). Same read-out and setting: as for `COC(=O)CCC(NC(=S)N/N=C(\C)c1ccccn1)C(=O)OC` (configuration not stated), the figure is 9%; as for `NC(=O)C(=O)NNc1ccccc1`, -1%; as for `COc1cc(C2SCC(=O)N2c2ccc(-c3ccc(-n4c(-c5ccccc5)nc5ccccc5c4=O)cc3)cc2)ccc1O` (configuration not stated), -11%. On to `COc1ccc(/C=C/c2sc3ccccc3[n+]2CCCCI)cc1OC`, for which the growth inhibition is -16%. The same measure, in the same setting: to `Cc1c(C(C)C)cc(OCCO)cc1C(C)C` belongs -18%; to `Cc1cc(NCCCCCCCCNc2cc(C)nc3cc(N)ccc23)c2ccc(N)cc2n1`, 12%; to `C=C(Cl)COC(=O)Nc1cccc(Cl)c1`, -17%. Still for that read-out and setting: as for `CC(=O)OC1CC2C(C)(C)C(=O)C=C[C@]2(C)C2CCC3(C)C(=CCC3[C@H](CO)C[C@H](O)C(=O)C(C)(C)O)[C@]12C` (some centres not stated), the figure is -10%. The same measure, in the same setting: as for `COc1ccc(/C=C/C(=O)c2ccccc2)cc1OC`, the figure is -16%; as for `COc1c(O)c(C=O)c(Br)c(C=O)c1O`, 16%. For `O=[N+]([O-])c1cc(Cl)cnc1Br`, the growth inhibition was 22%. On to `Cc1ccc2c(c1)C1(SC(C)C(=O)N1c1ccc(Cl)cc1)C(=O)N2` (configuration not stated), for which the growth inhibition was -12%. For the compound `COc1cc(CSc2ccc(O)cc2)cc(O)c1O`, the growth inhibition is -14%. On the same count and under the same terms, as for `Cc1ccc2c3ccc4c(c3n(C)c2c1)C(=O)C=CC4=O`, the figure is 7%. Same read-out and setting: as for `O=C(Nc1ccc(Cl)cc1)Nc1nnc2nc(C(C(=O)c3cccc([N+](=O)[O-])c3Cl)c3nc4nnc(NC(=O)Nc5ccc(Cl)cc5)n4[nH]c3=O)c(=O)[nH]n12`, the figure is -2%; as for `O=C(O)C1CC(c2ccccc2)=NN1c1ccccc1` (configuration not stated), 27%. Still for that read-out and setting: to `CCCCc1ccc(-n2c(C)c(COC(=O)NC)c(COC(=O)NC)c2C)cc1` belongs 14%; to `CCC(=O)c1cc(C(=O)C(=S)SC)cc(C(=O)C(=S)SC)c1`, 56%; to `CCn1c(O)c(C=Nc2ccccc2)s/c1=N/Nc1nc(-c2ccccc2)cs1`, -25%. As for `Cc1ccccc1N=C(NO)c1ccccc1`, the growth inhibition is -44%. For the compound `Cc1nc2ccccc2nc1NNc1ccccc1`, the growth inhibition was -7%.
